Assay outcomes (PubChem)
Jurkat NFkB inh: inhibitors of induced NF-kB luciferase reporter, primary screen, TCR NF-kB activation inhibitor project, cell-based, luminescence, uHTS. inhibition, % at 4 µM. actives 0.53% (n = 330,000). AID 435003, 2010. Jurkat, PMA/ionomycin-induced NF-kB luciferase reporter; in the data active means inhibition above about 50%
697 NFkB inh: inhibitors of PMA/ionomycin-induced NF-kB reporter, 697 cells, primary screen, B-cell NF-kB inhibitor project, cell-based, luminescence, uHTS; AID 435022, 2010; actives 0.33% (n = 330,000); 697 B-cell NF-kB luciferase reporter, 16 h; inhibition, % at 4 µM; in the data active means inhibition above about 35%
SMARCA2 act: SMARCA2 (BRM) function activators, primary screen, cell-based, luminescence, high throughput; activation, % at 9.1 µM; MG213 cells, MMTV-luciferase reporter, dexamethasone, overnight; actives 1% (n = 370,000); AID 652017, 2013; in the data active means activation above about 7.8%;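 further: 0% = vehicle wells and 100% = reference activator wells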
Gli-Sufu antag: Gli-Sufu pathway antagonists, primary screen, luciferase luminescence, Sufu-KO-LIGHT cells, uHTS; Sufu-KO-LIGHT fibroblasts, Gli luciferase reporter luminescence; inhibition, % at 5 µM; actives 0.74% (n = 340,000);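 active means inhibition above about 55%, limit read from the data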;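 further: 0% = DMSO-treated cells and 100% = wells with medium but no cells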
esBAF inh: Bmi1 luciferase reporter increase in mESCs, primary screen, esBAF inhibitor project, mouse ES cells, Bmi1 luciferase knock-in, single point; reporter increase, % at 12.5 µM; AID 602393, 2012; actives 2% (n = 350,000); 24 h; 100% = twice the neutral-well signal; in the data active means activation above about 40%; inconclusive means no clear call, values can overlap the other calls;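 further: 0% = median of the plate's neutral control wells and 100% = double that signal; a rise in the Bmi1 reporter signal indicates esBAF inhibition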
An asterisk follows results filed as active. Compounds with a hit are over-represented: about 3.3% of the library has one in this group of screens.

For CSc1ncccc1C(=O)OCc1ccccc1F the results were Jurkat NFkB inh -26, 697 NFkB inh -16, SMARCA2 act 5, Gli-Sufu antag -19 and esBAF inh 50*.
For CN(C)CCCNC(=O)[C@H]1[C@H](CO)[C@H]2Cn3c(ccc(-c4cccc(F)c4)c3=O)[C@@H]1N2C the results were esBAF inh -5.
For COc1cccc2cc(-c3ccccc3)c(=O)oc12 the results were Jurkat NFkB inh -80, 697 NFkB inh -87, SMARCA2 act 4, Gli-Sufu antag -106 and esBAF inh 32*.
Screening O=C(NCC1CCCO1)c1ccc2c3n(nc2c1)-c1ccccc1CO3 (stereo not given) returned Jurkat NFkB inh -44, 697 NFkB inh -58, SMARCA2 act 6, Gli-Sufu antag -66 and esBAF inh 70*.
Nc1ccccc1Sc1nc2ccccc2[nH]1 was read as Jurkat NFkB inh -14, 697 NFkB inh -10, SMARCA2 act 9.2* and Gli-Sufu antag 7.
For O=C(c1ccc(F)cc1)c1ccc(N2CCCC2)cc1 the results were Jurkat NFkB inh -61, 697 NFkB inh -73, SMARCA2 act 5, Gli-Sufu antag 1 and esBAF inh 65*.
Screening C[C@@H]1CCCCO[C@H](CN(C)C(=O)Nc2ccc(C(F)(F)F)cc2)[C@H](C)CN([C@@H](C)CO)C(=O)c2cc(NC(=O)c3ccncc3)ccc2O1 returned esBAF inh 1.
`Cc1cc(C)n(-c2nc(-c3ccc(Cl)cc3)cs2)n1` gave Jurkat NFkB inh -83, 697 NFkB inh -96, SMARCA2 act 0, Gli-Sufu antag -27 and esBAF inh 51*.
Screening Cc1ccc(NC(=O)COc2ccccc2C=O)cc1Cl returned Jurkat NFkB inh -113, 697 NFkB inh -123, SMARCA2 act 5, Gli-Sufu antag -63 and esBAF inh 47*.
O=c1c(-c2ccco2)nc2ccccc2n1C(c1ccccn1)c1nc2ccccc2[nH]1 (stereo not given) was read as SMARCA2 act -6.
CN(C)c1ccc(C=C2SC(=S)NC2=O)cc1 was read as SMARCA2 act 1, Gli-Sufu antag -22 and esBAF inh 54*.
C=CCOc1ccc(/C(O)=C2/C(=O)C(=O)N(CCCn3ccnc3)C2c2cccs2)cc1 (stereo not given) was read as Jurkat NFkB inh -35, 697 NFkB inh 3, SMARCA2 act 6, Gli-Sufu antag 22 and esBAF inh 44*.
CC(=O)c1ccc(OCc2cc(C(=O)N(C)Cc3cc(C)no3)no2)cc1 was read as Jurkat NFkB inh -9, 697 NFkB inh -34, SMARCA2 act 4, Gli-Sufu antag -1 and esBAF inh 62*.
Screening C/C(=N\NC(=O)c1ccc(NS(=O)(=O)c2cccs2)cc1)c1ccccn1 returned Jurkat NFkB inh 12, 697 NFkB inh 14 and Gli-Sufu antag 4.
For CN(C)c1ccc(NC(=S)NC23CC4CC(CC(C4)C2)C3)cc1 the results were Jurkat NFkB inh -34, 697 NFkB inh -99, SMARCA2 act 3, Gli-Sufu antag -31 and esBAF inh 67*.
For CC(=O)c1ccc(OCc2cc(C(=O)N3CC4C[C@@H]5CC3C[C@H](C4)C5)no2)cc1 the results were Jurkat NFkB inh -83, 697 NFkB inh -116, SMARCA2 act 1 and Gli-Sufu antag -8.
For CCOC(=O)N1CCN(C(=O)c2cc(COc3cccc(C(F)(F)F)c3)on2)CC1 the results were Jurkat NFkB inh -62, 697 NFkB inh -86, SMARCA2 act 1 and Gli-Sufu antag -6.
O=C(C[C@H]1CC[C@@H]2[C@H](COC[C@@H](O)CN2Cc2cc(F)ccc2F)O1)NCc1ccc(Cl)cc1 was read as esBAF inh 0.
For CCCc1cc(C(=O)Nc2cc(Cl)ccc2O)no1 the results were Jurkat NFkB inh -54, 697 NFkB inh -27, SMARCA2 act 2, Gli-Sufu antag 12 and esBAF inh 83*.
`CC(C)CN(CC(C)C)C(=O)c1cc2c(=O)n3ccccc3nc2s1` gave Jurkat NFkB inh 4, 697 NFkB inh 10, SMARCA2 act 0, Gli-Sufu antag -10 and esBAF inh 1.
`O=C(NCCCc1ccccc1)c1ccc(F)cc1` gave Jurkat NFkB inh -35, 697 NFkB inh -25, Gli-Sufu antag -23 and esBAF inh 64*.
